Measurements from PubChem BioAssay AID456 (Sanford-Burnham Center for Chemical Genomics, 2006).
About 25 (0.2%) of roughly 10,000 compounds were called active. Shown is part of a subset that was picked to be rich in actives. Entries with a potency or affinity are not part of this list. Unmarked numbers belong to inactive results.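 Rule for the calls: active = top tenth filtered wells with inhibition above zero that passed visual or statistical confirmation; inactive = the rest, including hits rejected on review.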

Experiment: suppression of endothelial VCAM-1 upregulation – imaging, high-content imaging, pooled HUVEC, TNFa stimulus (AID 456);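 for inhibition: VCAM-1 immunofluorescence minus red nonspecific channel after plate median normalization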
Conditions: HUVEC TNFa-induced VCAM-1 surface expression, immunofluorescence imaging;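 compounds screened at 5 µM final in the well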

Row | Structure (SMILES) | inhibition
1 | COCCn1c(COc2ccc(Cl)cc2)nnc1SCC(N)=O | inactive
2 | O=C(CCn1c(=O)oc2ccccc21)NCCN1CCOCC1 | inactive
3 | COc1ccc2cc3cc(C(=O)NCC4CCCO4)oc3nc2c1 (stereo not drawn) | inactive
4 | Cc1ccccc1-c1nc(CN2CCC(C(=O)N3CCC(C(N)=O)CC3)CC2)c(C)o1 | inactive
5 | CCn1c(-c2cc(Br)ccc2O)n[nH]c1=S | inactive
6 | COc1ccccc1N1CCN(C(=O)CSc2nc3ncnc(N)c3[nH]2)CC1 | inactive
7 | Cn1c(=O)c2c(nc(SCCCC#N)n2Cc2ccccc2F)n(C)c1=O | inactive
8 | CN(C)CCCN1c2ccccc2Sc2ccc(C(F)(F)F)cc21 | inactive
9 | O=C(NCCN1CCOCC1)C1CC(=O)N(c2ccc(F)c(Cl)c2)C1 (stereo not drawn) | inactive
10 | Cc1ccc(NC(=O)c2ccco2)c(NC(=O)CN2C(=O)c3ccccc3C2=O)c1 | inactive
11 | Cc1nnc(NC(=O)c2ccccc2F)s1 | inactive
12 | O=C(CSc1nnc(-c2ccccc2)o1)N1CCN(c2ccccc2)CC1 | inactive
13 | O=C(c1nn2cccnc2c1Cl)N1CCN(c2ccccc2)CC1 | inactive
14 | COc1ccc(NC(=O)c2cc(C(C)C)on2)c(OC)c1 | inactive
15 | Cc1ccc(-c2ccc(=O)n(CC(=O)NCCCN3CCCCC3C)n2)cc1 (stereo not drawn) | inactive
16 | CCSc1oc(-c2cccs2)nc1S(=O)(=O)c1ccccc1 | inactive
17 | CC1Oc2ccccc2N(CC(=O)N(Cc2ccccc2)Cc2ccccn2)C1=O (stereo not drawn) | inactive
18 | Cc1cc(C)n(C(=O)C23CC4CC(CC(C4)C2)C3)n1 | inactive
19 | COc1cc2c(C)nc(C)c(C#N)c2cc1OC | inactive
20 | O=C(CN(c1ccccc1)S(=O)(=O)c1ccccc1)N1CCN(Cc2ccc3c(c2)OCO3)CC1 | inactive
21 | CCOC(=O)CNC(=O)c1c(C)nn(-c2ccccc2)c1Cl | inactive
22 | CC1CCc2nn(CC(=O)NCc3ccc4c(c3)OCO4)cc2C1 (stereo not drawn) | inactive
23 | CC(C(=O)N1c2ccc(F)cc2CCC1C)N1C(=O)c2ccccc2C1=O (stereo not drawn) | inactive
24 | CCCCC(=NCCO)C1=C(O)C(C(=O)OC)C(C)(C)CC1=O (stereo not drawn) | inactive
25 | Cc1cccc(-c2nnc(SCC#N)n2-c2cccc(Cl)c2)c1 | inactive
26 | O=S(=O)(NCCCCCNS(=O)(=O)c1ccccc1)c1ccccc1 | inactive

Row | Structure (SMILES) | inhibition
27 | Cn1c(=O)c2c(nc(SCCCC#N)n2Cc2c(F)cccc2Cl)n(C)c1=O | 72.9% (active)
28 | COc1ccccc1N1CC(C(=O)Nc2cccc(C(=O)O)c2)CC1=O (stereo not drawn) | inactive
29 | CCOC(=O)Nc1cc(OCC)c(NC(=O)C2CC2)cc1OCC | inactive
30 | Cc1ccc(NC(=O)CCC(=O)O)cc1F | inactive
31 | CCC(=O)O[C@]1(C(=O)CCl)[C@@H](C)C[C@H]2[C@@H]3CCC4=CC(=O)C=C[C@]4(C)[C@@]3(F)[C@@H](O)C[C@@]21C | 78.5% (active)
32 | CN(C)CCCN1c2ccccc2Sc2ccccc21 | inactive
33 | COC(=O)c1cn(C(=O)c2ccc(Br)o2)c2ccccc12 | inactive
34 | CC1(C)CC(CCNC(=O)c2ccco2)CC(C)(C)N1 | inactive
35 | O=C(NCCC1=CCCCC1)C1CC(=O)N(C2CCCCCC2)C1 (stereo not drawn) | inactive
36 | Cc1cc(NS(=O)(=O)c2ccc(NC(=O)C(C)N3C(=O)c4ccccc4C3=O)cc2)nc(C)n1 (stereo not drawn) | inactive
37 | CN(C)S(=O)(=O)c1ccc(Oc2ccc(S(=O)(=O)N(C)C)cc2)cc1 | inactive
38 | Cc1ccc(-c2cc(C(F)F)n3ncc(C(=O)N4CCN(c5ccccn5)CC4)c3n2)cc1 | 80.5% (active)
39 | COc1ccc(N2CCN(Cc3nc(-c4ccc(Cl)cc4Cl)no3)CC2)cc1 | inactive
40 | CCOC(=O)N1CCN(CC(O)COc2ccccc2C(C)CC)CC1 (stereo not drawn) | inactive
41 | COc1ccc(OCC(=O)N2CCN(C(=O)COc3ccc(Br)cc3)CC2)cc1 | inactive
42 | O=C(CSc1nnc(-c2cccnc2)o1)Nc1ccccn1 | inactive
43 | COc1ccc(CCNC(=O)C2CCN(Cc3nc(-c4cccc(Cl)c4)oc3C)CC2)cc1OC | 76.3%
44 | COc1ccc(Cn2c(N)c(C#N)c3nc4ccccc4nc32)cc1OC | inactive
45 | Cc1cc(Br)c(S(=O)(=O)n2nnc3ccccc32)cc1C | inactive
46 | COc1cc(NS(=O)(=O)N2CCCC2)cc(OC)c1OC | inactive
47 | C=C(Cl)COC(=O)[C@H]1C2C=CC(C2)C1C(=O)O (stereo partly drawn) | inactive
48 | O=C(NCCN1CCOCC1)c1ccc2c(c1)N(Cc1ccccc1)C(=O)CS2 | inactive
49 | O=C(CN(Cc1ccc(F)cc1)C(=O)Cn1nnc2ccccc21)NCC1CCCO1 (stereo not drawn) | inactive
50 | CC(=O)[C@H]1CC[C@H]2[C@@H]3CCC4=CC(=O)CC[C@]4(C)[C@H]3CC[C@]12C | 87.1%
51 | COc1ccccc1N1CCN(C(=O)c2cc(C3CC3)on2)CC1 | inactive
52 | CN(C)CCCN1c2ccccc2CCc2ccccc21 | inactive

Row | Structure (SMILES) | inhibition
53 | CCC(C)(C)n1nnnc1C(c1ccc(OC)c(OC)c1)N1CCN(c2ccccc2)CC1 (stereo not drawn) | inactive
54 | Cc1nc2sccn2c(=O)c1CCN1CCC(=C(c2ccc(F)cc2)c2ccc(F)cc2)CC1 | 87.2%
55 | Cc1ccc2oc(=O)c3cnn(CC(=O)N4CCCCC4C)c3c2c1 (stereo not drawn) | inactive
56 | CCOc1ccc2cc(C#N)c(SCC(=O)N3CCCC3)nc2c1 | inactive
57 | CCCCN(CCCC)CCn1cnc2c([nH]c3ccc(OC)cc32)c1=O | inactive
58 | Cc1cn2c(-c3ccncc3)nnc2s1 | inactive
59 | CC(=O)Nc1nc(C)c(-c2csc(Nc3ccc(O)cc3)n2)s1 | inactive
60 | O=S(=O)(c1ccc2ccccc2c1)N1CCCCC1 | inactive
61 | COC(=O)C1=C(C)n2nnnc2NC1c1ccc(Cl)cc1 (stereo not drawn) | inactive
62 | CC(C)n1c(=NC(=O)c2ccco2)c(C#N)cc2c(=O)n3ccccc3cc21 | 78.9% (active)
63 | CCn1c(CSc2nc(C)cc(C)n2)nnc1SCC(=O)Nc1ccccc1 | inactive
64 | Nc1nc(CN2CCOCC2)cs1 | inactive
65 | CCOC(=O)c1sc(N)c(C(=O)OCC)c1COC(=O)C1CC(=O)N(Cc2ccco2)C1 (stereo not drawn) | inactive
66 | CCOC(=O)c1ccccc1NC1c2ccccc2C(=O)N1C1CCN(C(=O)OCC)CC1 (stereo not drawn) | inactive
67 | CN(c1ccccc1)C(c1ccc(F)cc1)c1nnnn1CC1CCCO1 (stereo not drawn) | inactive
68 | CNCCCN1c2ccccc2CCc2ccccc21 | inactive
69 | COCc1nnc(NC(=O)CCCOc2ccccc2)s1 | inactive
70 | CCOC(=O)N1CCC(N2C(=O)c3ccccc3C2Nc2ccccc2C)CC1 (stereo not drawn) | inactive
71 | CCOC(=O)C1CCCN(C(=O)CNS(=O)(=O)c2ccc(Br)s2)C1 (stereo not drawn) | inactive
72 | CC(=O)OCC(=O)[C@@]1(O)[C@H](C)C[C@H]2[C@@H]3CCC4=CC(=O)C=C[C@]4(C)[C@@]3(F)[C@@H](O)C[C@@]21C | inactive
73 | CC(=O)OCC(=O)[C@H]1CC[C@H]2[C@@H]3CCC4=CC(=O)CC[C@]4(C)[C@H]3CC[C@]12C | 78.2% (active)
74 | COc1ccc(C)cc1-n1c(N)c(C#N)c(C#N)c1-c1ccc(OC)c(OC)c1OC | 77% (active)
75 | CC(=O)Nc1ccc(Cc2ccncc2)cc1 | inactive
76 | Cc1cc(NCCN2CCOCC2)n2nc(C)c(-c3ccccc3)c2n1 | inactive
77 | Cc1cc(-c2ccccc2)c(C#N)c(N)n1 | inactive
78 | COc1ccc(Br)cc1C1N2CC3(C)CN1CC(C)(C2)C3=O (stereo not drawn) | inactive

Row | Structure (SMILES) | inhibition
79 | C=CCn1c(SCC(=O)NCC2CCCO2)nnc1C1CCCCC1 (stereo not drawn) | inactive
80 | O=S(=O)(Nc1ccccn1)c1ccc(Oc2ccccc2)cc1 | inactive
81 | Cc1ccnc2c(N3C(=O)C4C5C=CC(C5)C4(C)C3=O)cccc12 (stereo not drawn) | inactive
82 | Cc1ccc(Cc2c(C)nc3c(C(=O)O)cnn3c2C)cc1 | inactive
83 | CCN1C(=O)c2cccc3c(NC(=O)c4ccc5c(c4)OCCO5)ccc1c23 | inactive
84 | Cc1ccc(Nc2nc(N)nc(CN3CCN(Cc4ccc5c(c4)OCO5)CC3)n2)cc1 | inactive
85 | O=C(NCc1ccccc1)C1CCCN1S(=O)(=O)c1cccc2cccnc12 (stereo not drawn) | inactive
86 | CN(C)c1ccc(NC(=O)CSCc2nc3c(nnn3Cc3ccc(F)cc3)c(=O)[nH]2)cc1 | inactive
87 | O=C(CC(SCCO)c1ccc2c(c1)OCO2)c1ccco1 (stereo not drawn) | inactive
88 | O=S1(=O)C=C(Sc2nnc(-c3ccccc3)o2)c2ccccc21 | inactive
89 | O=C(CC1Oc2ccccc2NC1=O)NCCCN1CCOCC1 (stereo not drawn) | inactive
90 | CCOC(=O)c1c(C)oc2ccc(O)c(CN(C)C)c12 | inactive
91 | CC1(C(=O)NC2CCCCC2)CCC(=O)N1Cc1cccs1 (stereo not drawn) | inactive
92 | Cn1c(=O)cc(OCCCC(=O)N2CCCCC2)c2ccccc21 | 102%
93 | CN(C)S(=O)(=O)c1ccc(C(=O)Nc2ccccc2C(=O)O)cc1 | inactive
94 | O=C(COC(=O)c1ccc(S(=O)(=O)Nc2ccccc2)cc1)NCCN1C(=O)CSC1=O | inactive
95 | CCCN1C=CC(=C2C(=O)c3ccccc3C2=O)C=C1 | inactive
96 | C[C@]12CC[C@H]3[C@@H](CCC4=CC(=O)CC[C@@]43C)[C@@H]1CC[C@@H]2C(=O)CO | 72.2%
97 | COc1ccc2cc(C(c3nnnn3C(C)(C)C)N3CCc4ccccc4C3)c(=O)[nH]c2c1 (stereo not drawn) | inactive
98 | CSc1ncc(Cl)c(C(=O)Nc2ccc(S(=O)(=O)N3CCOCC3)cc2)n1 | inactive
99 | N#CCCN(Cc1cccnc1)C(=O)Nc1ccc(Cl)c(Cl)c1 | inactive
100 | O=C(c1csc2ccccc12)N1CCCCCC1 | inactive
101 | COc1cccc(NC(=O)CN2CCN(c3ccccc3F)CC2)c1 | inactive
102 | CCOC(=O)N1CCC(N2C(=O)c3ccccc3C2Nc2cc(Cl)c(OC)cc2OC)CC1 (stereo not drawn) | 72.7% (active)
103 | C=CCSC1=C(C#N)C(c2ccccc2OCC)CC(=O)N1 (stereo not drawn) | inactive
